# Results taken from PubChem BioAssay (NCATS).
# Inconclusive results are not listed. Activity calls are given as the source filed them. Calls follow the shape of the full dose curve; tested in HEK293 reporter line.
# Assay: qHTS for Inhibitors of the Functional Ribonucleoprotein Complex (vRNP) of Lassa (LASV) Arenavirus: Viability assay - alamar blue signal for LASV Primary Screen (AID 1347083); also: nearly all actives have a fitted effect of over 80% in size
# Conditions: cell viability, alamar blue fluorescence (LASV minigenome counter-screen); series mostly up to 57.5 µM; activity change, negative = reduced viability: at the top concentration
# % is scaled to controls: 0 for no effect and ±100 for the full control effect; potency is read from the fitted curve at half-maximal effect.
SMILES,"activity change, negative = reduced viability",Potency
CC1(C)CCC[C@]2(C)[C@H]3CCO[C@]3(C)CC[C@@H]12,-0.0097% [at 115 µM] (inactive),–
O=C(NCCCCNCCCNC(=O)c1ccccc1)c1ccccc1,4.04% (inactive),–
CCCCCc1ccco1,6.07% (inactive),–
COc1cc(C)ccc1C(C)C,1.13% [at 115 µM] (inactive),–
CCN1C[C@]2(C)CCC(OC)[C@@]34C5C[C@@H]6CC[C@@](O)(C5C(=O)O6)[C@@H](C(O)C23)[C@@H]14 (stereo partly specified),16.2% (inactive),–
CC1(C)C[C@H](O)[C@@]23C[C@@H](OC2=O)[C@]2(C)C(=CCC4[C@@]5(C)CC[C@H](O)C(C)(C)C5CC[C@]42C)[C@@H]3C1 (stereo partly specified),14.2% (inactive),–
COc1ccc(-c2cc(=O)c3c(O)cc(OC4OC(COC5OC(C)C(O)C(O)C5O)C(O)C(O)C4O)cc3o2)cc1O (stereo unspecified),0.09% (inactive),–
OCCN1C[C@H](O)[C@@H](O)[C@H](O)[C@@H]1CO,-1.12% (inactive),–
COc1ccc(C(=O)OC2CC[C@@]3(C)C4CCC5[C@]6(O)C[C@H](O)[C@@]7(O)C(CN8CC(C)CCC8[C@@]7(C)O)[C@]6(O)C[C@@]53O[C@]24O)cc1OC (stereo partly specified),4% (inactive),–
C[C@@H]1CC(=O)[C@H]2CC(CO)=CCC[C@@H]2[C@@]1(C)CC/C(=C/CO)CO,4.15% (inactive),–
CCN(CC)CCNC(=O)c1c(C)[nH]c(C=C2C(=O)Nc3ccc(F)cc32)c1C,–,7.89 µM (active)
CCC[C@H]1C[C@H](C(=O)N[C@@H]([C@@H]2O[C@@H](SC)[C@@H](O)[C@@H](O)[C@@H]2O)[C@H](C)Cl)N(C)C1,5.76% (inactive),–
CC1CCC(C(C)[C@H]2CCC3C4CC(=O)C5C[C@@H](O)CC[C@]5(C)C4CC[C@@]32C)=NC1 (stereo partly specified),6.7% (inactive),–
C=C(CC1CC(O)[C@]2(C)OC3CC4OC5C[C@]6(C)O[C@]7(C)CCC8OC9C[C@]%10(C)OC%11C(C)=CC(=O)OC%11CC%10OC9C[C@@H](C)C8OC7CC6O[C@]5(C)C/C=C\C4OC3CC2O1)C(=O)O (stereo partly specified),-0.287% (inactive),–
COc1cc2c(cc1O)C(Cc1ccc(O)cc1)NCC2 (stereo unspecified),1.46% (inactive),–
CCCCCCCCCCCCCCCC(=O)NCCc1c[nH]c2ccccc12,-0.223% (inactive),–
Cc1c(O[C@@H]2O[C@H](CO)[C@@H](O)[C@H](O)[C@H]2O)c(CO)c(O[C@@H]2O[C@H](CO)[C@@H](O)[C@H](O)[C@H]2O)c2c1O[C@@H](c1ccccc1)C[C@@H]2O,5.95% (inactive),–
O[C@@H]1COC2[C@@H](O)CO[C@@H]21 (stereo partly specified),-113% (inactive),–

SMILES,"activity change, negative = reduced viability",Potency
CC(C)=CCC/C(C)=C/COC=O,-0.165% [at 115 µM] (inactive),–
CC1(C)C2CC[C@]3(C)C(CC=C4[C@@H]5C[C@@](C)(CO)[C@@H]6C[C@@]5(CC[C@]43C)C(=O)O6)[C@@]2(C)CC[C@@H]1O (stereo partly specified),11.1% (inactive),–
Cc1ccc(C(C)(C)O)cc1,5.46% [at 115 µM] (inactive),–
CC(C)=CCC/C(C)=C/CC/C(C)=C/CCC1(C)CCc2cc(O)ccc2O1 (stereo unspecified),13.1% (inactive),–
CC(=Cc1ccccc1)C=C1SC(=S)N(CC(=O)O)C1=O,4.39% (inactive),–
CC1CCC(C(C)(C)S)C(=O)C1 (stereo unspecified),17.9% [at 115 µM] (inactive),–
CC[C@H]1OC(=O)[C@H](C)[C@@H](O[C@H]2C[C@@](C)(OC)[C@@H](O)[C@H](C)O2)[C@H](C)[C@@H](O[C@@H]2O[C@@H](C)C[C@H](N(C)C)[C@@H]2O)[C@](C)(O)C[C@@H](C)C(=O)[C@H](C)[C@@H](O)[C@]1(C)O,2.1% (inactive),–
C=CC(=O)Nc1cccc(Nc2nc(NC3CCC(N(C)C)CC3)nc3c2ncn3C(C)C)c1 (stereo unspecified),–,0.968 µM (active)
C/C(=C/CCC(C)(O)C1CC[C@@]2(C)[C@@H]3CC=C4[C@@H](CC[C@H](O[C@H]5O[C@@H](CO)[C@H](O)[C@@H](O)[C@@H]5O)C4(C)C)[C@]3(C)C(=O)C[C@]12C)CO[C@@H]1O[C@H](CO)[C@@H](O)[C@H](O)[C@H]1O (stereo partly specified),2.76% (inactive),–
CC(C)C(=O)OCCc1ccccc1,-5.8% [at 115 µM] (inactive),–
COc1ccc2c(c1)OC[C@H]1c3cc4c(cc3O[C@@H]21)OCO4,2.12% (inactive),–
C[C@@H](O)CCC[C@H](O)/C=C/[C@@H]1[C@@H](C/C=C\CCCC(=O)O)[C@@H](O)C[C@H]1O,-24.9% [at 0.757 µM] (inactive),–
COc1ccccc1NC(C)=O,-11.2% (inactive),–
NCCC(=O)c1ccccc1N,7.1% (inactive),–
C=C1C[C@H](O)[C@@H]2[C@H](OC(=O)[C@H]2C)[C@H]2[C@H](C)[C@@H](O)C[C@@H]12,13% (inactive),–
CC(C)N(CCCNC(=O)Nc1ccc(C(C)(C)C)cc1)C[C@H]1O[C@@H](n2cc(Br)c3c(N)ncnc32)[C@H](O)[C@H]1O,-20.7% (inactive),–
COC(=O)CC(C)CCC=C(C)C (stereo unspecified),9.33% [at 115 µM] (inactive),–
COc1ccc(C(=O)/C=C/c2ccc(O)cc2)c(O)c1CC=C(C)C,8.34% (inactive),–
